PubChem BioAssay (EPA / NIEHS)
Values joined by “and” are separate entries in the source; they are usually repeats but may differ in a detail not shown here. Equal values may be shown once. Results filed as inconclusive are left out. Some compounds were tested as several samples or in several runs, with calls that do not always agree. Active and inactive are the calls of the source. Rule for the calls, unless noted: active = hit-call score of the fitted dose curve at least 0.9, where 1 is the maximum; inactive = score below 0.9.

What was measured:
[1] = read-out: Interleukin-8 (IL8), CXCL8 (gene 3576); assay: BSK_3C_IL8: BioMAP Diversity Plus: 3C Assay for Interleukin-8 (IL8) Biomarker Activity (AID 2283020); settings: primary human endothelial cells (HUVEC); actives raise or lower the signal
How it was run: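 Using DMSO-treated wells as the baseline, bidirectional curve fitting was applied to ELISA-measured IL-8 from human umbilical vein endothelial cultures sampled 24 h after compound addition.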

[2] = read-out: Monokine induced gamma interferon (MIG), CXCL9 (gene 4283); assay: BSK_3C_MIG: BioMAP Diversity Plus: 3C Assay for Monokine induced gamma interferon (MIG) Biomarker Activity (AID 2283021); settings: primary human endothelial cells (HUVEC); actives raise or lower the signal;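 for AC50: MIG protein level measured by immunoassay in the treated endothelial cultures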
How it was run: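 ELISA-measured MIG in dosed HUVEC 3C cultures at 24 h, analysed by bidirectional fitting with DMSO defining baseline activity.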

[3] = BSK_3C_SRB: Viability Assessment in the BioMAP Diversity Plus: 3C Assay (AID 2283023); settings: primary human endothelial cells (HUVEC);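 note: fitted both ways against DMSO so a hit may be signal rise or drop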
How it was run: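 Human umbilical vein endothelial cells in the 3C system, treated 24 h. Total protein measured by 0.1% sulforhodamine B staining after 10% TCA fixation, read at 560 nm; bidirectional fit versus DMSO.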

[4] = read-out: Matrix Metallopeptidase 1 (MMP1), MMP1 (gene 4312); assay: BSK_BE3C_MMP1: BioMAP Diversity Plus: BE3C Assay for Matrix Metallopeptidase 1 (MMP1) Biomarker Activity (AID 2283024); settings: primary human bronchial epithelial cells; actives raise or lower the signal
How it was run: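 In this multiplexed primary-cell system, human bronchial epithelium received chemicals for 24 h before an ELISA for MMP1. Values reflect bidirectional fits normalised to the DMSO baseline.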

[5] = BSK_3C_Vis: BioMAP Diversity Plus: 3C Assay for Morphology Visualization (AID 2283025); settings: primary human endothelial cells (HUVEC);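 note: fitted both ways so gain or loss versus DMSO counts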;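 for AC50: light microscopy image of cell morphology used as background control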
How it was run: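 Light-microscopy morphology readout, 24 h exposure, human primary umbilical vein endothelium; analysed relative to DMSO with bidirectional fitting.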

[6] = read-out: Pselectin, SELP (gene 6403); assay: BSK_4H_Pselectin: BioMAP Diversity Plus: 4H Assay for Pselectin Biomarker Activity (AID 2283026); settings: primary human endothelial cells (HUVEC); actives raise or lower the signal
How it was run: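 Bidirectional fits against DMSO gave the endpoint. Cells: primary human umbilical vein endothelium, chemical-treated for 24 h before ELISA detection of P-selectin.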

[7] = BSK_4H_SRB: Viability Assessment in the BioMAP Diversity Plus: 4H Assay (AID 2283027); settings: primary human endothelial cells (HUVEC);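 note: cells exposed to compound for 24 h before staining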;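 for AC50: curves fitted both ways versus DMSO so AC50 may be loss or gain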
How it was run: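 Cytotoxicity read-out in primary human endothelial cells: after 24 h compound exposure, cells were TCA-fixed (10%), stained with 0.1% SRB and absorbance taken at 560 nm. Values fitted in both directions relative to DMSO.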

[8] = BSK_BE3C_SRB: Viability Assessment in the BioMAP Diversity Plus: BE3C Assay (AID 2283028); settings: primary human bronchial epithelial cells
How it was run: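 Human bronchial epithelial primary cells in confluent culture, 24 h after chemical dosing; total protein by 0.1% SRB staining after 10% TCA fixation, read at 560 nm. Bidirectional fitting versus DMSO baseline.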

[9] = read-out: Thrombomodulin, THBD (gene 7056); assay: BSK_3C_Thrombomodulin: BioMAP Diversity Plus: 3C Assay for Thrombomodulin Biomarker Activity (AID 2283029); settings: primary human endothelial cells (HUVEC); actives raise or lower the signal
How it was run: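 In a multiplexed primary-cell system, human umbilical vein endothelium received chemical and was assayed 24 h later for thrombomodulin by ELISA. Parallel cultures were SRB-stained (0.1% SRB after 10% TCA fixation, read at 560 nm) to flag cytotoxicity.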

[10] = read-out: Urokinase-type plasminogen activator receptor (uPAR), PLAUR (gene 5329); assay: BSK_4H_uPAR: BioMAP Diversity Plus: 4H Assay for Urokinase-type plasminogen activator receptor (uPAR) Biomarker Activity (AID 2283030); settings: primary human endothelial cells (HUVEC); actives raise or lower the signal
How it was run: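 Human umbilical vein endothelial cells in the 4H system, 24 h after chemical dosing. Cell-surface uPAR measured by ELISA, fitted in both directions versus DMSO; cytotoxicity checked by SRB total protein in parallel cultures.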

[11] = read-out: Human Leukocyte Antigen - DR isotype (HLADR), HLA-DRA (gene 3122); assay: BSK_BE3C_HLADR: BioMAP Diversity Plus: BE3C Assay for Human Leukocyte Antigen - DR isotype (HLADR) Biomarker Activity (AID 2283032); settings: primary human bronchial epithelial cells; actives raise or lower the signal
How it was run: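 BioMAP BE3C format: human bronchial epithelium, 24 h compound treatment, ELISA detection of HLA-DR, with bidirectional analysis relative to DMSO.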

[12] = read-out: Vascular cell adhesion molecule 1 (VCAM1), VCAM1 (gene 7412); assay: BSK_4H_VCAM1: BioMAP Diversity Plus: 4H Assay for Vascular cell adhesion molecule 1 (VCAM1) Biomarker Activity (AID 2283033); settings: primary human endothelial cells (HUVEC); actives raise or lower the signal
How it was run: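 In this human endothelial (HUVEC) system, biomarker ELISA was run 24 h after compound addition, and total protein in parallel wells was assessed by SRB at 560 nm; DMSO served as negative control.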

[13] = read-out: Interferon-gamma inducible Protein 10 (IP10), CXCL10 (gene 3627); assay: BSK_BE3C_IP10: BioMAP Diversity Plus: BE3C Assay for Interferon-gamma inducible Protein 10 (IP10) Biomarker Activity (AID 2283034); settings: primary human bronchial epithelial cells; actives raise or lower the signal
How it was run: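 BE3C cells (human bronchial epithelial, primary); 24 h exposure; ELISA for IP-10; DMSO-referenced bidirectional fit.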

[14] = read-out: Monokine induced gamma interferon (MIG), CXCL9 (gene 4283); assay: BSK_BE3C_MIG: BioMAP Diversity Plus: BE3C Assay for Monokine induced gamma interferon (MIG) Biomarker Activity (AID 2283035); settings: primary human bronchial epithelial cells; actives raise or lower the signal;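 note: MIG protein measured by ELISA in BE3C cultures after 24 h of dosing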
How it was run: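 ELISA quantified MIG after 24 h exposure of primary bronchial epithelial cultures, analysed in both directions relative to DMSO. Cytotoxicity tracked in parallel cultures by sulforhodamine B staining.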

[15] = read-out: Transforming growth factor beta 1 (TGFb1), TGFB1 (gene 7040); assay: BSK_BE3C_TGFb1: BioMAP Diversity Plus: BE3C Assay for Transforming growth factor beta 1 (TGFb1) Biomarker Activity (AID 2283036); settings: primary human bronchial epithelial cells; actives raise or lower the signal
How it was run: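 TGF-b1 measured via ELISA, 24 h after chemical dosing of human bronchial epithelial cells (BE3C). Overt cytotoxicity assessed in parallel by SRB (0.1%, TCA-fixed, 560 nm); analysis bidirectional relative to DMSO.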

[16] = read-out: Plasminogen activator inhibitor-1 (PAI1), SERPINE1 (gene 5054); assay: BSK_BE3C_PAI1: BioMAP Diversity Plus: BE3C Assay for Plasminogen activator inhibitor-1 (PAI1) Biomarker Activity (AID 2283037); settings: primary human bronchial epithelial cells; actives raise or lower the signal
How it was run: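 In this multiplexed primary-cell system, bronchial epithelial cells receive test chemical and are sampled at 24 h. PAI-1 is read by ELISA, with DMSO serving as negative control for bidirectional fitting.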

[17] = read-out: urokinase plasminogen activator (uPA), PLAU (gene 5328); assay: BSK_BE3C_uPA: BioMAP Diversity Plus: BE3C Assay for urokinase plasminogen activator (uPA) Biomarker Activity (AID 2283038); settings: primary human bronchial epithelial cells; actives raise or lower the signal;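 note: uPA protein level quantified by ELISA in cell cultures; uPA read one day after compound addition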
How it was run: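 Primary human bronchial epithelial cells, uPA measured by ELISA 24 h after dosing. Bidirectional change relative to DMSO; cytotoxicity checked in parallel cultures by sulforhodamine B total-protein staining.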

[18] = read-out: Vascular endothelial growth factor receptor 2 (Homo sapiens) (UniProt P35968); assay: BSK_4H_VEGFRII: BioMAP Diversity Plus: 4H Assay for Vascular endothelial growth factor receptor 2 (VEGFR2) Biomarker Activity (AID 2283031); settings: primary human endothelial cells (HUVEC); actives raise or lower the signal
How it was run: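 Primary human umbilical vein endothelial cells (4H system), 24 h exposure; cell-surface VEGFR2 measured by ELISA. Bidirectional fitting versus DMSO; cytotoxicity checked in parallel by SRB total-protein staining.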

[19] = read-out: Urokinase-type plasminogen activator receptor (uPAR), PLAUR (gene 5329); assay: BSK_BE3C_uPAR: BioMAP Diversity Plus: BE3C Assay for Urokinase-type plasminogen activator receptor (uPAR) Biomarker Activity (AID 2283039); settings: primary human bronchial epithelial cells; actives raise or lower the signal;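 note: cells exposed to compound for one day before measurement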
How it was run: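 Chemically treated human bronchial epithelial cells (lung primary) are assayed for uPAR by ELISA after 24 h, with data fitted in both directions using DMSO as negative control.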

[20] = target: human Vitamin D Receptor (VDR), VDR (gene 7421) (UniProt P11473); assay: ATG_VDR_TRANS: Attagene TRANS-FACTORIAL HepG2 Assay for human Vitamin D Receptor (VDR) (AID 2283022; active = hit-call score of the fitted dose curve at least 0.9, where 1 is the maximum)
human Vitamin D Receptor (VDR), VDR (gene 7421), sequence (P11473 whole entry, looked up, the tested form may be a part): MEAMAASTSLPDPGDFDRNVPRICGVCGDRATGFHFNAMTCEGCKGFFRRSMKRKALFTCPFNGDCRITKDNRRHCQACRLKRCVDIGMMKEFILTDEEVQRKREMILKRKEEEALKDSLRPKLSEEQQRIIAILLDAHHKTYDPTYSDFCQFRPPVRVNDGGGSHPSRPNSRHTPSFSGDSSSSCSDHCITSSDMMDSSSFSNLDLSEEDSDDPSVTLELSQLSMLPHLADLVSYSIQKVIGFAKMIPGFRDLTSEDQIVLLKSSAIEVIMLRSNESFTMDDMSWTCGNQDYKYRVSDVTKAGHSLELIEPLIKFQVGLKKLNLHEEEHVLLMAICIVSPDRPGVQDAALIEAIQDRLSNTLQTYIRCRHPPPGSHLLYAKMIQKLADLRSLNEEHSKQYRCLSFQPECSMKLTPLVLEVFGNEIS
How it was run: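 HepG2 cells were transiently transfected with GAL4-UAS reporter units and a chimeric VDR-Gal4 construct, then dosed for 24 hours. Reporter mRNA was quantified by RT-PCR, fluorescent labeling, HpaI digestion and capillary electrophoresis; gain of signal analysed vs DMSO.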

Measured: AC50

O=C1OC2(c3ccc(O)cc3Oc3cc(O)ccc32)c2ccccc21
active: [1] 20 µM
not listed: [18] | [19] | [20]
inactive: all other assays above

CCCCOCCOCCO
not listed: [18] | [19] | [20]
inactive: all other assays above

CCCCCCCCCC(=O)OCC
active: [1] 33.2 µM | [3] 32 µM | [5] 14.1 µM | [6] 30.9 µM | [7] 31.5 µM | [9] 29.7 µM | [10] 20 µM | [12] 31.7 µM | [13] 20 µM | [15] 20 µM
inactive: [2] | [4] | [8] | [18] | [11] | [14] | [16] | [17]

CC(=O)CCC=C(C)CCC=C(C)C
active: [12] 28.9 µM
not listed: [18] | [19] | [20]
inactive: all other assays above

OCCN1CCOCC1
not listed: [18] | [19] | [20]
inactive: all other assays above

OCC(F)(OC(F)(F)C(F)(OC(F)(F)C(F)(F)C(F)(F)F)C(F)(F)F)C(F)(F)F (centres undefined)
active: [1] 6.2 µM | [2] 3.71 µM | [3] 4.48 µM and 3.3 µM | [4] 2.54 µM | [6] 4.38 µM | [7] 5.19 µM and 3.7 µM | [9] 4.76 µM and 2.31 µM | [11] 5.06 µM | [12] 2.41 µM | [13] 4.78 µM
inactive: [1] | [2] | [4] | [6] | [8] | [10] | [11] | [12] | [13] | [14] | [16] | [17]

CCOC(=O)CCCCCCCCC(=O)OCC
not listed: [18] | [20]
inactive: all other assays above

CC1(C)[C@H](C=C(Cl)Cl)[C@H]1C(=O)OCc1cccc(Oc2ccccc2)c1
not listed: [18] | [19]
inactive: all other assays above

C=C(C)C(N)=O
not listed: [19]
inactive: all other assays above

CC(=O)OC(C)(C)C1CC=C(C)CC1 (centres undefined)
active: [3] 31.5 µM | [5] 38.9 µM | [6] 31.2 µM | [7] 31 µM | [10] 30.8 µM | [11] 35.4 µM | [12] 35 µM | [13] 31.5 µM
not listed: [18] | [20]
inactive: all other assays above

C#C[C@]1(O)CC[C@H]2[C@@H]3CCc4cc(O)ccc4[C@H]3CC[C@@]21C
active: [1] 5.33 µM | [3] 6.09 µM | [5] 9.8 µM | [7] 3.99 µM | [10] 3.93 µM
not listed: [19] | [20]
inactive: all other assays above
